Data on 20 molecules can be found in PubChem BioAssay.

Unmarked numbers belong to inactive results. For some of these results: Potency and affinity values are given separately. Activity calls are given as the source filed them. Unless noted, how the calls were made is not given here.

Assay [1] in a line: antimalarial activity against Dd2 strain (AID 2302;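 active means growth inhibition above 50% at the single 2 µM test dose, taken to imply half-maximal potency below 2 µM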;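 further: 0% = DMSO untreated growth and 100% = chloroquine plus artemisinin killed control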). As to conditions: P. falciparum Dd2 in RBCs, LDH growth readout, 72 h; at 2 µM; hits give high values.
Assay [2] is described as follows: HepG2 cytotoxicity, primary screen, cytotoxicity control for P. falciparum antimalarial project, cell-based, ATP luminescence (AID 2303;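 active means inhibition above 50%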;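 further: 0% = DMSO wells and 100% = digitonin-killed cells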). The conditions noted are these: HepG2 viability, 24-48 h, at 10 µM, hits give high values.
For assay [3], the target named is L-lactate dehydrogenase (Plasmodium falciparum (isolate CDC / Honduras)) (UniProt Q27743). The experiment in a line: PfLDH activity inhibition – cell lysate, 3D7 strain, counter-screen for P. falciparum growth inhibition project (AID 2304).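 Further: 0% = vehicle and 100% = reference inhibitor.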 The conditions noted are these: P. falciparum 3D7 crude extract, LDH APAD/NBT absorbance; at 2 µM; hits give high values.
Assay [4] can be described thus: inhibition of 3D7 malaria parasite growth – strain 3D7 (AID 2306).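 Further: 0% = DMSO wells and 100% = chloroquine plus artemisinin control wells.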 The conditions noted are these: P. falciparum 3D7 erythrocytic growth, LDH absorbance, 72 h; at 2 µM; hits give high values.
In assay [5] the target is Calcium-dependent protein kinase 1 (Plasmodium falciparum (isolate 3D7)) (UniProt P62344). The experiment in a line: PfCDPK1 kinase inhibitors, biochemical, TCAMS library (AID 1159585; cut-off not given, nearly all actives have IC50 up to about 0.98 µM;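 further: inhibitors leave more ATP so luminescence rises with inhibition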). As to conditions: recombinant PfCDPK1, Kinase-Glo ATP depletion luminescence. For orientation: Kinase-Glo reads ATP consumption through a luciferase reaction.
Assay [6] has as its target Plasmodium falciparum protein kinase 6 (PK6, PF3D7_1337100) (UniProt Q8IDW1). Nature of the assay: PfPK6 kinase inhibitors, biochemical, TCAMS library (AID 1159586). The conditions noted are these: recombinant PfPK6, Kinase-Glo ATP depletion luminescence.
Assay [7] concerns the target Protein kinase 7 (PK7), Plasmodium falciparum 3D7 (PF3D7_0213400) (UniProt Q7YTF7). Nature of the assay: inhibition of Plasmodium PK7 catalytic activity – biochemical, TCAMS antimalarial set, Kinase-Glo luminescence (AID 1159587). As to conditions: recombinant PfPK7, Kinase-Glo ATP depletion luminescence.
The target of assay [8] is Calcium-dependent protein kinase 4 (Plasmodium falciparum (isolate 3D7)) (UniProt Q8IBS5). The experiment in a line: PfCDPK4 kinase inhibitors, biochemical, TCAMS library (AID 1159588; cut-off not given, nearly all actives have IC50 up to about 0.91 µM). The conditions noted are these: recombinant PfCDPK4, Kinase-Glo ATP depletion luminescence.
Chain of Calcium-dependent protein kinase 4 (Plasmodium falciparum (isolate 3D7)) (Q8IBS5 whole entry, looked up): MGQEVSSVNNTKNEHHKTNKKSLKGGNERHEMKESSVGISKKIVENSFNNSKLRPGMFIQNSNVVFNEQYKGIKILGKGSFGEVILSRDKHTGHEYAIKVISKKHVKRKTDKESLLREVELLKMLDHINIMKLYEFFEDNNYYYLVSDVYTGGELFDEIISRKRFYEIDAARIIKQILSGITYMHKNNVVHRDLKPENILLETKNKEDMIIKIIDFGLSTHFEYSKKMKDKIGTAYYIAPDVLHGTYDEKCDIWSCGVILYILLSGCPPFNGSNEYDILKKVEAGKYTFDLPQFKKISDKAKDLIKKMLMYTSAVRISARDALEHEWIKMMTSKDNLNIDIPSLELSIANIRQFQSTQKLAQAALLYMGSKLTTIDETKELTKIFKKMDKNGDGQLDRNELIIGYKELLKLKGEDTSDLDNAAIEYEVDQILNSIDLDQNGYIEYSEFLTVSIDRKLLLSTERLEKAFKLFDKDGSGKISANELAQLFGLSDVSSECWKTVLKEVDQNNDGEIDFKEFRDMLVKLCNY

Chain of Protein kinase 7 (PK7), Plasmodium falciparum 3D7 (PF3D7_0213400) (Q7YTF7 1-343): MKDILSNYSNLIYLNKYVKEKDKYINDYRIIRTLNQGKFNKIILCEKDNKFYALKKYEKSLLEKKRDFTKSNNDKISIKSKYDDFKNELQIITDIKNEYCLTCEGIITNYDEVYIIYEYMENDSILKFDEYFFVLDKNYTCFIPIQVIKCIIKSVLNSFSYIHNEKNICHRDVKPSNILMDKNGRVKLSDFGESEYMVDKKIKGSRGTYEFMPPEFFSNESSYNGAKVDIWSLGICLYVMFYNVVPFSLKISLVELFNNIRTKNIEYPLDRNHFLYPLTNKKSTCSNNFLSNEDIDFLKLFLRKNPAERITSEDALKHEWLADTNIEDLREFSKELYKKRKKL
Chain of Calcium-dependent protein kinase 1 (Plasmodium falciparum (isolate 3D7)) (P62344 whole entry, looked up): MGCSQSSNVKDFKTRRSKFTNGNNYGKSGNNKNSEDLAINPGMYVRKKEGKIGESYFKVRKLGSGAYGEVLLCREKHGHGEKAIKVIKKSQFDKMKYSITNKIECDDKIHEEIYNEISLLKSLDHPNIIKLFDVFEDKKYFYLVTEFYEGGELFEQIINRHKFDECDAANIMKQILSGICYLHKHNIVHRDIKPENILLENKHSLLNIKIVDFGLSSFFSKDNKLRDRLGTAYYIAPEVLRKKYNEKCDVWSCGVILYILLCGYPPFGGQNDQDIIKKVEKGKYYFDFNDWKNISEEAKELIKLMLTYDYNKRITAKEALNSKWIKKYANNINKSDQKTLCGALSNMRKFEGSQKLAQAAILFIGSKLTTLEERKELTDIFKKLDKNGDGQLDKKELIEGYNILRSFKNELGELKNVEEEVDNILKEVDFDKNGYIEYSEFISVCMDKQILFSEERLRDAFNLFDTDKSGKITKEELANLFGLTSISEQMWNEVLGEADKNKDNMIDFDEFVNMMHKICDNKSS
Chain of Plasmodium falciparum protein kinase 6 (PK6, PF3D7_1337100) (Q8IDW1 1-305): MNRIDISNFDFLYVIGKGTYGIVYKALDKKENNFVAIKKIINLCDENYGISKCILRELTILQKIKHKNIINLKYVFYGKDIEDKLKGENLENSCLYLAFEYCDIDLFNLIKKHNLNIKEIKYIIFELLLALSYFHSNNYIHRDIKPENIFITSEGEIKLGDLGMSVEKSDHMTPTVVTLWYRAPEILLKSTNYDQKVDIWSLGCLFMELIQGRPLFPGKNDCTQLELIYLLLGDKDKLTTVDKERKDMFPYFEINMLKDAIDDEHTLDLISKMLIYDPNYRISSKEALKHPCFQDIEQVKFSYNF
Chain of L-lactate dehydrogenase (Plasmodium falciparum (isolate CDC / Honduras)) (Q27743 whole entry, looked up): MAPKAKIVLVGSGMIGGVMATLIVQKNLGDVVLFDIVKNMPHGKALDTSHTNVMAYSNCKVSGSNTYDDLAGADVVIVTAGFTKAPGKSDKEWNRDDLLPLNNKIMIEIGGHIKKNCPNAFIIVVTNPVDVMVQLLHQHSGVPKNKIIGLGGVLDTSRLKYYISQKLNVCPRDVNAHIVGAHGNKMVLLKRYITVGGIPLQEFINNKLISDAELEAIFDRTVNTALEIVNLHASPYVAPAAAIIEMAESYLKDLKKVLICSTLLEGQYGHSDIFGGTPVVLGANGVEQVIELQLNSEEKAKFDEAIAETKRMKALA

For the molecule `NCCNc1ccc([N+](=O)[O-])cc1C(=O)Nc1cccc(C(F)(F)F)c1`, the growth inhibition in assay [1] is 33%; in assay [4] it was 94% (active). Besides, the values for the inhibition in assay [2] and in assay [3] were 1% and 0%, respectively. In addition, the outcome in assay [5], in assay [6], in assay [7] and in assay [8] was inactive.
Consider `O=C(CCc1cccc(O)c1)NCC(NCCCNc1cc(=O)c2ccccc2[nH]1)c1cc(Br)cc(Br)c1` (stereo not given), for which the figures for the growth inhibition in assay [1] and in assay [4] were 37% and 86% (active), respectively. The inhibition in assay [2] was -6%; in assay [3], -4%. The result in assay [5], in assay [6], in assay [7] and in assay [8] was inactive.
In the case of `COc1ccc2nccc([C@@H](O)CN3CCC(NC(=O)c4ccc5cc[nH]c5c4)CC3)c2c1`, the growth inhibition in assay [1] is 23%; in assay [4], 91% (active). Also, the inhibition in assay [2] was 21%; in assay [3], -6%. Moreover, the outcome in assay [5], in assay [6], in assay [7] and in assay [8] was inactive.
Consider `CC(C)n1ncc2c(C(=O)N3CCCCCC3)cc(-c3ccccc3)nc21`, for which the growth inhibition was 42% in assay [1] and 97% (active) in assay [4]. The inhibition in assay [2] is -12%; in assay [3], 2%. Also, the outcome in assay [5], in assay [6], in assay [7] and in assay [8] was inactive.
Consider `O=C(Nc1ccc(C(F)(F)F)cc1)c1cccc(S(=O)(=O)NCC2CCCN(CC3CCCCC3)C2)c1` (stereo not given), for which the values for the growth inhibition in assay [1] and in assay [4] were 4% and 97% (active), respectively. For the same molecule, the inhibition in assay [2] is 27%; in assay [3] it was 0%. In addition, the result in assay [5], in assay [6], in assay [7] and in assay [8] was inactive.
With `O=C(Cn1c(CCc2cccc(F)c2F)nc(=O)c2ccccc21)N(CCN1CCCCC1)Cc1ccc(-c2ccc(C(F)(F)F)cc2)cc1`, the figures for the growth inhibition in assay [1] and in assay [4] were 89% (active) and 101% (active), respectively. In addition, the inhibition in assay [2] was 32%; in assay [3], 4%. The result in assay [5], in assay [6], in assay [7] and in assay [8] was inactive.
As to `Cn1c(O)c(N=NC(=S)N2CCOCC2)c2ccccc21`, the figures for the growth inhibition in assay [1] and in assay [4] were 54% (active) and 95% (active), respectively. Moreover, the values for the inhibition in assay [2] and in assay [3] were 57% (active) and 6%, respectively. For the same molecule, the outcome in assay [5], in assay [6], in assay [7] and in assay [8] was inactive.
Take `CCCCCCCNCc1c(O)ccc2c(CNCCCCCCC)c(O)ccc12`: the growth inhibition was 99% (active) in assay [1] and 100% (active) in assay [4]. For the same molecule, the inhibition is 29% in assay [2] and -3% in assay [3]. Further, the outcome in assay [5], in assay [6], in assay [7] and in assay [8] was inactive.
Regarding `CC(C)c1ccc(C=CC(=O)N2CCC(CCN3CCC(c4c[nH]c5ccccc45)CC3)CC2)cc1`, the growth inhibition in assay [1] was 11%; in assay [4], 93% (active). Further, the inhibition in assay [2] was 85% (active); in assay [3] it was 4%. Moreover, the result in assay [5], in assay [6], in assay [7] and in assay [8] was inactive.
Regarding `CN(C)CCCOc1cccc(NC(=O)Nc2ccc(-c3ccccc3)cc2)c1`, the growth inhibition is 14% in assay [1] and 91% (active) in assay [4]. The inhibition in assay [2] was 9%; in assay [3] it was -8%. In addition, the outcome in assay [5], in assay [6], in assay [7] and in assay [8] was inactive.
Regarding `Nc1nc(Nc2cccc(Cl)c2)ncc1C(=O)NCc1ccncc1`, the growth inhibition in assay [1] is 29%; in assay [4], 98% (active). In addition, the inhibition in assay [2] was 3%; in assay [3], -5%. Besides, the result in assay [5], in assay [6], in assay [7] and in assay [8] was inactive.
Turning to `COc1cc2nc(N3CCC(CNC(=O)c4ccc(-c5ccc(C#N)cc5)cc4)CC3)nc(N)c2cc1OC`, the results for the growth inhibition in assay [1] and in assay [4] were 99% (active) and 100% (active), respectively. The results for the inhibition in assay [2] and in assay [3] were 21% and -4%, respectively. For the same molecule, the result in assay [5], in assay [6], in assay [7] and in assay [8] was inactive.
Consider `CCc1nc2c(cnn2CC)c(NC2CCOCC2)c1CNC(=O)N1CCOCC1`, for which the growth inhibition in assay [1] was 48%; in assay [4], 98% (active). The inhibition is 0% in assay [2] and 4% in assay [3]. The outcome in assay [5], in assay [6], in assay [7] and in assay [8] was inactive.
Consider `Fc1ccc2cc(C=Cc3ccncc3)[nH]c2c1`, for which the growth inhibition in assay [1] is 89% (active); in assay [4], 100% (active). Also, the inhibition in assay [2] was -10%; in assay [3], 0%. The result in assay [5], in assay [6], in assay [7] and in assay [8] was inactive.
Regarding `O=C(NCCCCCN1CCCN(C(=O)Nc2ccc(F)c(C(F)(F)F)c2)CC1)[C@@H]1C[C@H]1c1ccc(Cl)c(Cl)c1`, the growth inhibition in assay [1] was 1%; in assay [4] it was 90% (active). Further, the inhibition in assay [2] is 61% (active); in assay [3], 2%. In addition, the outcome in assay [5], in assay [6], in assay [7] and in assay [8] was inactive.
As to `Cc1c(C(=O)NCc2ccncc2)sc2nc(-c3cccc([N+](=O)[O-])c3)cn12`, the growth inhibition is 29% in assay [1] and 97% (active) in assay [4]. The inhibition is 18% in assay [2] and -2% in assay [3]. Further, the result in assay [5], in assay [6], in assay [7] and in assay [8] was inactive.
For `COc1ccc2nccc([C@@H](O)CN3CCC(NCCOc4ccc(F)cc4Cl)CC3)c2c1`, the values for the growth inhibition in assay [1] and in assay [4] were 85% (active) and 99% (active), respectively. For the same molecule, the values for the inhibition in assay [2] and in assay [3] were 1% and 3%, respectively. Further, the result in assay [5], in assay [6], in assay [7] and in assay [8] was inactive.
As to `CS(=O)(=O)CCNCc1nc(-c2ccc3c(Nc4ccc(Cl)cc4F)ccnc3c2)cs1`, the growth inhibition in assay [1] is 28%; in assay [4], 88% (active). In addition, the inhibition in assay [2] is 19%; in assay [3], 1%. The outcome in assay [5], in assay [6], in assay [7] and in assay [8] was inactive.
Regarding `CCc1cc(OC)c(C(=O)NC2CCN(C[C@H](O)c3ccnc4ccc(OC)cc34)CC2)cc1Br`, the growth inhibition in assay [1] is 56% (active); in assay [4], 98% (active). Moreover, the inhibition was 6% in assay [2] and 2% in assay [3]. For the same molecule, the outcome in assay [5], in assay [6], in assay [7] and in assay [8] was inactive.
`COc1cc(N)cc2sc(N)nc12`: the growth inhibition in assay [1] and in assay [4] was 99% (active) throughout. Further, the inhibition in assay [2] was 0%; in assay [3] it was -2%. Besides, the outcome in assay [5], in assay [6], in assay [7] and in assay [8] was inactive.

Broadly, the inhibition is the drop in the measured response relative to a control, in per cent.
